High-throughput results from PubChem BioAssay.
RGS7-Gao: regulators of human RGS7-Galphao interaction; 220,000 compounds, 0.35% hits; AID 1439; Multiplexed bead flow cytometry, RGS7-Galphao binding; actives lie on both sides; binding response (% of control), % at 10 µM; P09471; in the data active means binding response below about 49% or above about 150%; inconclusive means no clear call, values can overlap the other calls; inactive means in between;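 further: fluorescent Galphao held in activated GDP-AlF4 state binding bead-coupled RGS7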
Target sequence (P09471 whole entry, looked up): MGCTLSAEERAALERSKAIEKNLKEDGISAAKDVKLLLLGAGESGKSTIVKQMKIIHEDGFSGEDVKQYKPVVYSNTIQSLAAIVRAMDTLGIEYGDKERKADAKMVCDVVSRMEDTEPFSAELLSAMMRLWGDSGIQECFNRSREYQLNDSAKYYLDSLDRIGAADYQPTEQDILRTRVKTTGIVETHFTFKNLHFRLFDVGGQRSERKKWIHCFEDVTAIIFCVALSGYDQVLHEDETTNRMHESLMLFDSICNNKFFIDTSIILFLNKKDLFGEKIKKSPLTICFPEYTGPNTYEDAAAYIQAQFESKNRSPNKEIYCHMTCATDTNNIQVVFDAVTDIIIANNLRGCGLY
RGS4-Gao reg: modulates binding of RGS4 to human Galphao. Multiplexed bead flow cytometry; actives lie on both sides. binding response (% of control), % at 10 µM. 220,000 compounds, 0.33% hits; in the data active means binding response below about 49% or above about 150%; inactive means in between;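 further: fluorescent Galphao activated with aluminum fluoride binding bead-coupled RGS4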
RGS16-Gao HTS: modulates binding between human RGS16 and Galphao | binding response (% of control), % at 10 µM | bead-based flow cytometry RGS16-Galphao binding, fluorescence; actives lie on both sides | O15492+P09471 | 220,000 compounds, 0.38% hits;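 further: Galphao activated by GDP with aluminum fluoride before binding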
Target sequence (O15492 whole entry, looked up): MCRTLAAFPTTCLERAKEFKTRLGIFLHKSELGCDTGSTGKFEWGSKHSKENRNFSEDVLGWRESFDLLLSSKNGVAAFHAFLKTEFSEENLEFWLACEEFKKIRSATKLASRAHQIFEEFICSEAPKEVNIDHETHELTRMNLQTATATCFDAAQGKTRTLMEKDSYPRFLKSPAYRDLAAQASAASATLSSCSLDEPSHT
Target sequence (P09471 whole entry, looked up): as the sequence (P09471 whole entry, looked up) above
Avidin bead fluor: compound fluoresces at 488/530 nm on avidin beads; compound fluorescence 488/530 nm, flow cytometry; hits give high values; fluorescence (KMESF) at 10 µM; 220,000 compounds, 0.38% hits; in the data active means fluorescence above about 47
RGS8-Gao: regulators of human RGS8-Galphao interaction. multiplexed bead flow cytometry, RGS8-Galphao binding; actives lie on both sides. response (percent of control binding), % at 10 µM. 220,000 compounds, 0.34% hits. AID 1423; in the data active means response below about 60% or above about 140%; inactive means in between;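 further: Galphao activated as the GDP aluminium fluoride complex binding bead-coupled RGS8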
GSH fluor: GSH bead compound fluorescence profile; GSH beads flow cytometry, compound fluorescence 488/530 nm; hits give high values; fluorescence (KMESF) at 10 µM; 190,000 compounds, 0.25% hits; in the data active means fluorescence above about 89;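 further: glutathione beads carrying GST-tagged Bcl family fusion proteins plus one bare bead set; values are compound well signal with DMSO vehicle wells as background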
RGS4-Gao HTS: RGS4-Galphao interaction regulator (human); shares compounds with RGS16-Gao HTS; 1,600 compounds, 99% hits; multiplexed bead flow cytometry, RGS–Galpha-o binding; RGS4–Galpha-o binding response, % at 10 µM;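 further: fluorescently labeled Galpha-o bound to GDP with aluminium fluoride binding biotinylated RGS beads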
Biotin-avidin: counter-screen: compounds disrupting biotin binding to avidin beads. shares compounds with RGS16-Gao HTS. streptavidin beads, fluorescein-biotin binding, flow cytometry. inhibition, % at 10 µM. 1,700 tested, under 10 active;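 active means inhibition above 50%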;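 further: median green fluorescence of gated singlet beads compared with DMSO control wells; 0% = DMSO wells and 100% = complete loss of bead fluorescence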
RGS8-Gao confirm: RGS8-Galphao interaction regulation, single point confirmation; bead-based flow cytometry RGS8-Galphao binding, fluorescence; actives lie on both sides; 1,700 compounds, 3% hits; shares compounds with RGS16-Gao HTS; binding response (% of control), % at 10 µM; AID 1836; in the data active means binding response below about 72% or above about 130%; inactive means in between;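 further: Galphao activated as GDP AlF4 complex before binding bead RGS8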
RGS7-Gao confirm: RGS7-Galphao interaction regulation, single point confirmation. shares compounds with RGS16-Gao HTS. bead-based flow cytometry RGS7-Galphao binding; actives lie on both sides. response (percent of control binding), % at 10 µM. 1,700 compounds, 7.8% hits; in the data active means response below about 75% or above about 130%; inactive means in between;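 further: fluorescent Galphao activated with GDP and aluminum fluoride binding bead-coupled RGS7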
RGS16-Gao single: RGS16-Galphao interaction regulation, single point confirmation; shares compounds with RGS16-Gao HTS; bead-based flow cytometry, RGS16-Galphao binding; actives lie on both sides; response (% of control binding), % at 10 µM; 1,700 compounds, 4% hits; in the data active means response below about 74% or above about 130%; inactive means in between;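 further: Galphao activated as the GDP aluminium fluoride complex binding bead-coupled RGS16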
RGS4-Gao single: confirmation of regulators of human RGS4-Galphao interaction | 1,700 compounds, 4% hits | shares compounds with RGS16-Gao HTS | binding response (% of control), % at 10 µM | AID 1840 | RGS4-Galphao binding, multiplexed bead flow cytometry; actives lie on both sides; in the data active means binding response below about 74% or above about 130%; inactive means in between
RGS19-Gao conf: confirmation of regulators of human RGS19-Galphao interaction. shares compounds with RGS16-Gao HTS. bead-based flow cytometry RGS19-Galphao binding; actives lie on both sides. response (percent of control binding), % at 10 µM. 1,700 compounds, 5% hits. AID 1841; in the data active means response below about 50% or above about 160%; inactive means in between;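 further: 100% = no compound control and 0% = blank background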
Active calls of the source: *; [ ] = another dose, or the depositor's remark. An excerpt weighted towards active compounds, which were near 1.2% of everything screened. Unless noted, how the calls were made is not given here.

COc1cc(N(C(=O)Cc2cccs2)C(C(=O)NC2CCCCC2)c2cccc(OC)c2OC)ccc1-n1cnnn1 (stereo unspecified) was read as RGS7-Gao 88.4, RGS4-Gao reg 91.8, RGS16-Gao HTS 23.9*, Avidin bead fluor 6, RGS8-Gao 82.5, GSH fluor 10, RGS4-Gao HTS 91.8*, Biotin-avidin 0.3, RGS8-Gao confirm 101.2, RGS7-Gao confirm 105.0, RGS16-Gao single 100.0, RGS4-Gao single 101.3 and RGS19-Gao conf 98.4.
For Cc1ccc(S(=O)(=O)NC(=O)NCc2ccccc2)cc1 the results were RGS7-Gao 99.8, RGS4-Gao reg 102.6, RGS16-Gao HTS 104.3, Avidin bead fluor 18, RGS8-Gao 101.5 and GSH fluor 49.
For COc1ccccc1C1C(C(=O)NCc2ccccc2)=C(C)Nc2ncnn21 (stereo unspecified) the results were RGS7-Gao 98.0, RGS4-Gao reg 99.6, RGS16-Gao HTS 97.8, Avidin bead fluor 6, RGS8-Gao 99.8 and GSH fluor 49.
For Cc1ccc(-c2csc3nnc(SCC(=O)Nc4nsc(-c5ccccc5)n4)n23)cc1 the results were GSH fluor 34, Biotin-avidin 0.1, RGS8-Gao confirm 99.7, RGS7-Gao confirm 99.5, RGS16-Gao single 99.3, RGS4-Gao single 100.8 and RGS19-Gao conf 95.1.
For COc1ccccc1-c1nnc(SC(C)C(=O)O)n1-c1ccccc1 (stereo unspecified) the results were RGS7-Gao 100.3, RGS4-Gao reg 97.7, RGS16-Gao HTS 99.6, Avidin bead fluor 9, RGS8-Gao 96.8 and GSH fluor 17.
CC(=O)c1ccc(NC(=S)NNC(=O)c2ccncc2)cc1 was read as RGS7-Gao 102.3, RGS4-Gao reg 102.9, RGS16-Gao HTS 109.3, Avidin bead fluor 11, RGS8-Gao 102.3 and GSH fluor 11.
`Cc1ccc(NC(=O)CN2C(=O)S/C(=C\C(=O)Nc3ccc(Cl)cc3)C2=O)cc1` gave RGS7-Gao 75.2, RGS4-Gao reg 79.4, RGS16-Gao HTS 8.0*, Avidin bead fluor 7, RGS8-Gao 78.9, GSH fluor 5, RGS4-Gao HTS 79.4*, Biotin-avidin 1.5, RGS8-Gao confirm 103.7, RGS7-Gao confirm 95.3, RGS16-Gao single 104.6, RGS4-Gao single 99.2 and RGS19-Gao conf 90.6.
`COc1cccc(NC(=O)Nc2cc(C)ccc2OC)c1` gave RGS7-Gao 26.3*, RGS4-Gao reg 35.6*, RGS16-Gao HTS 21.6*, Avidin bead fluor 2, RGS8-Gao 33.8*, GSH fluor 15, Biotin-avidin 2.3, RGS8-Gao confirm 98.5, RGS7-Gao confirm 95.0, RGS16-Gao single 96.6, RGS4-Gao single 99.6 and RGS19-Gao conf 103.5.
Screening C=Cn1nc(C)c2ccccc2c1=O returned RGS7-Gao 14.0*, RGS4-Gao reg 24.6*, RGS16-Gao HTS 17.5*, Avidin bead fluor 0, RGS8-Gao 15.6*, GSH fluor 31, Biotin-avidin 1.2, RGS8-Gao confirm 99.1, RGS7-Gao confirm 100.2, RGS16-Gao single 98.8, RGS4-Gao single 99.0 and RGS19-Gao conf 103.9.
COc1ccc(/C=N/n2cnn(Cc3ccccc3Cl)c2=S)cc1 was read as RGS7-Gao inconclusive, RGS4-Gao reg 22.9*, RGS16-Gao HTS 12.2*, Avidin bead fluor 0, RGS8-Gao 14.8*, GSH fluor 10, Biotin-avidin -1.8, RGS8-Gao confirm 102.1, RGS7-Gao confirm 107.3, RGS16-Gao single 101.5, RGS4-Gao single 102.8 and RGS19-Gao conf 97.5.
`CN1C(=O)/C(=C\c2ccncc2)SC1=Nc1ccccc1` gave RGS7-Gao 96.3, RGS4-Gao reg 96.2, RGS16-Gao HTS 101.9, Avidin bead fluor 4, RGS8-Gao 104.7 and GSH fluor 9.
`CCc1cc(C=NC2CCCCC2)c(O)s1` gave RGS7-Gao -28.1*, RGS4-Gao reg -60.0*, RGS16-Gao HTS -38.9*, Avidin bead fluor -5, RGS8-Gao -0.4*, GSH fluor 11, Biotin-avidin -1.9, RGS8-Gao confirm 100.4, RGS7-Gao confirm 96.2, RGS16-Gao single 99.2, RGS4-Gao single 99.5 and RGS19-Gao conf 111.7.
`CCCC(=O)OC(C(=O)Nc1cc(C(F)(F)F)ccc1Cl)c1ccccc1` (stereo unspecified) gave RGS7-Gao 107.3, RGS4-Gao reg 106.6, RGS16-Gao HTS 241.4*[activator], Avidin bead fluor 15, RGS8-Gao 122.3, GSH fluor 8, RGS4-Gao HTS 106.6*, Biotin-avidin -0.5, RGS8-Gao confirm 103.6, RGS7-Gao confirm 102.6, RGS16-Gao single 101.4, RGS4-Gao single 101.8 and RGS19-Gao conf 97.2.
c1ccc(Nc2c3c(nc4ncnn24)CCC3)cc1 was read as GSH fluor 46, Biotin-avidin 0.1, RGS8-Gao confirm 94.7, RGS7-Gao confirm 55.8*, RGS16-Gao single 76.2, RGS4-Gao single 72.0* and RGS19-Gao conf 62.0.
`Cc1[nH]c2ccccc2c1/C=N/NC(=S)NC(C)C` gave RGS7-Gao 175.6*[activator], RGS4-Gao reg 124.7, RGS16-Gao HTS 117.8, Avidin bead fluor 16, RGS8-Gao 102.0, GSH fluor 18, RGS4-Gao HTS 124.7*, Biotin-avidin 2.2, RGS8-Gao confirm 107.7, RGS7-Gao confirm 258.8*[activator], RGS16-Gao single 148.7*[activator], RGS4-Gao single 184.4*[activator] and RGS19-Gao conf 230.5*[activator].
Screening CCOc1ccccc1/C=C(/NC(=O)c1ccccc1)C(=O)N(CC)CC returned RGS7-Gao 96.5, RGS4-Gao reg 96.9, RGS16-Gao HTS 52.1, Avidin bead fluor 6, RGS8-Gao 93.1 and GSH fluor 17.
